Compound activity as filed in PubChem BioAssay.
This is a sample that favours compounds with a hit; in the whole collection about 12% have one here.
G9a block: G9a (human) methyltransferase inhibition. AID 504332. G9a H3K9 monomethylation, AlphaScreen, 2 h. Q96KQ7. hit rate 8.8% among 350,000. Potency, µM (titrated, usually from 102 µM), for inactives: top-dose activity, negative = inhibition, usual class: inhibitors; further: on the % scale 0 is the no-effect control and ±100 the full control effect; nearly all actives have a fitted effect of over 75% in size
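Step 1: enzyme (final 20 nM) with compound, 15 min RT. Step 2: substrate peptide 500 nM and SAM 20 uM, 2 h RT. Step 3: anti-H3K9me1 antibody and AlphaScreen beads, 10 min, then plate read.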
Sfp PPTase inh: blocks B. subtilis Sfp PPTase activity; Biochemical Sfp PPTase activity, qHTS; Potency, µM, without a hit: largest response in the series, negative = inhibition, actives largely listed as inhibitors; hit rate 3.5% among 310,000; AID 1490;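 further: the enzyme is Sfp with the accession as filed and its product quenches rhodamine fluorescence; 0% = enzyme reaction without inhibitor and -100% = no enzyme wells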
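Fluorescence-quenching assay with 15 nM Sfp, 5 uM rhodamine-CoA and 12.5 uM BHQ-2-labelled ybbR peptide in pH 7.6 Hepes/MgCl2 buffer. Enzyme was pre-incubated with compound for 15 min at room temperature. Rate was taken from the 30-min fluorescence change (525/598 nm).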
HP1b chromo inh: inhibitors of HP1-beta chromodomain binding to methylated histone tails | P83916 | AlphaScreen HP1-beta / biotin-H3K9me3 peptide binding | Potency, µM (highest dose often 114 µM), for inactives: at the highest dose activity change, negative = inhibition, actives largely listed as inhibitors | hit rate 0.56% among 390,000 | AID 540317; further: nearly all actives have a fitted effect of over 70% in size
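AlphaScreen: HP1-beta (50 nM) preformed 30 min with biotin-H3(1-18)K9me3 peptide (50 nM) in PBS pH 7.4, 0.01% Tween-20. Compound added for 30 min at RT, then streptavidin donor/nickel chelate acceptor beads (10 ug/mL) for 30 min.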
JMJD2A Tudor inh: JMJD2A Tudor domain (human) inhibition; O75164; Potency, µM (highest dose often 114 µM), for the others: at the top dose activity change, negative = inhibition, usual class: inhibitors; AlphaScreen JMJD2A-Tudor / H3K4me3 peptide binding; AID 504339; hit rate 4.4% among 390,000; further: on the % scale 0 is the no-effect control and ±100 the full control effect; nearly all actives have a fitted effect of over 50% in size
L3MBTL1 block: L3MBTL1 (human) inhibition; Q9Y468; AlphaScreen L3MBTL1–H3K9me1 peptide binding; Potency, µM (highest dose often 57.1 µM), for the others: at the highest dose activity, negative = inhibition, actives largely listed as inhibitors; hit rate 0.66% among 230,000; AID 485360; further: on the % scale 0 is the no-effect control and ±100 the full control effect; nearly all actives have a fitted effect of over 60% in size
Target sequence (Q9Y468 whole entry, looked up): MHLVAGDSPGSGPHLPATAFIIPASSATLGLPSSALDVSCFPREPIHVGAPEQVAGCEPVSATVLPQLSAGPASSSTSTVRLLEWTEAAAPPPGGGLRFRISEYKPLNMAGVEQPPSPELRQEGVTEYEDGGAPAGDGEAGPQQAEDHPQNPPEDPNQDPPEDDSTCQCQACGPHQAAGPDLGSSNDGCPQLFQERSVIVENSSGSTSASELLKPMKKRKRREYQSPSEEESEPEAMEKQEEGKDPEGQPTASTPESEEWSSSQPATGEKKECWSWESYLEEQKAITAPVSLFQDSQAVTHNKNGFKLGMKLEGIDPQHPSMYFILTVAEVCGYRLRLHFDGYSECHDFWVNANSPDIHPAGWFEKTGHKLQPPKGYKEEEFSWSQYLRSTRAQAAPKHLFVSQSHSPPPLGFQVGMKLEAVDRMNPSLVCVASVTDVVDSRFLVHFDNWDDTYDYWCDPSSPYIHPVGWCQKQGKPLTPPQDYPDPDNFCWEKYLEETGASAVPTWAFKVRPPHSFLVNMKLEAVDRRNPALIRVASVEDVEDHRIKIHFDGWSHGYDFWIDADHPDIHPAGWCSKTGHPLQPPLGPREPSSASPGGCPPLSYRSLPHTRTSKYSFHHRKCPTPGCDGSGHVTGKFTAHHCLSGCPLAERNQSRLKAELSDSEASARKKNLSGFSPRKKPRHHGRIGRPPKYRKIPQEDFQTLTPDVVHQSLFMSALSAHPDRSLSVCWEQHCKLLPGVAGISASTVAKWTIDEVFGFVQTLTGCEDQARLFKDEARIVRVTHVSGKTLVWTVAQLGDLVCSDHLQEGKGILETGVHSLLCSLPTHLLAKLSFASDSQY
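AlphaScreen assay: L3MBTL1 (50 nM final) was preincubated 30 min at room temperature with biotinylated H3(1-15)K9me1 peptide (75 nM final), then 30 min with library compounds; streptavidin donor and nickel chelate acceptor beads (10 ug/mL final) added, 30 min dark.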
BAZ2B block: BAZ2B (human) inhibition | Q9UIF8 | AlphaScreen BAZ2B-H3K14Ac peptide displacement | Potency, µM (series often up to 114 µM), without a hit: top-dose activity change, negative = inhibition, hits mostly inhibitors | hit rate 4.4% among 360,000 | AID 504333; further: on the % scale 0 is the no-effect control and ±100 the full control effect; nearly all actives have a fitted effect of over 60% in size
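AlphaScreen displacement: compounds (up to 110uM) incubated 30 min at room temperature with a preformed 50 nM BAZ2B/50 nM biotinylated H3K14Ac peptide complex in PBS pH 7.4 with Tween-20. Donor and acceptor beads at 10 ug/mL final added, 20 min light-protected before reading.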
Active calls of the source: *; ? = inconclusive; . = no result given; [ ] = remark or other dose. The call rests on the fitted dose curve; in most records, active means well fitted curve in the direction sought with a large enough effect; inconclusive means small, poorly fitted or top-dose-only effect, or another doubt; inactive means no such curve, though single readings can be large; an effect the other way counts as inactive or inconclusive. Potency means the concentration at half of the fitted maximal effect.

SMILES | G9a block | Sfp PPTase inh | HP1b chromo inh | JMJD2A Tudor inh | L3MBTL1 block | BAZ2B block
O=C(CCN1CCOCC1)c1ccc(N2CCCCC2)cc1 | 1%[0.501 µM] | . | 30% | -32% | 2% | 7%
CCOC(=O)C1CCCN(C(=O)c2ccc(-c3ccccc3Cl)o2)C1 (configuration not stated) | . | . | 7% | 10% | . | .
CCOC(=O)C1=C(C)N=c2s/c(=C/c3ccc(OCC(=O)O)cc3)c(=O)n2C1c1ccc(F)cc1 (configuration not stated) | ? | 79µM* | -16% | 79µM* | . | ?
Cc1cc(C)c(NC(=O)C2CCCO2)c(C)c1NC(=O)C1CCCO1 (configuration not stated) | 5% | 17% | 4% | -9% | . | 2%
CCOc1cc(C2Nc3ccccc3-c3nnc(SCc4ccccc4)nc3O2)ccc1OC (configuration not stated) | -44%[59 µM] | . | 1% | -23% | . | -13%
CCCOc1ccc(CNC(=O)C(C)n2nc(C)n3c(cc4occc43)c2=O)cc1 (configuration not stated) | 11%[59 µM] | . | 4% | -11% | . | -4%
CC(C)Cc1nnc(NC(=O)c2cc([N+](=O)[O-])ccc2N2CCOCC2)s1 | . | -9% | 1% | -34% | . | -12%
C#CCOCCOCCOCCNc1nc(N2CCN(C(=O)[C@H](CCC(=O)O)n3cc(C(N)Cc4ccc(O)cc4)nn3)CC2)nc(N2CCN(C(=O)[C@H](CCC(=O)O)n3cc(C(N)[C@H](C)CC)nn3)CC2)n1 (some centres not stated) | -127%[59 µM] | -28% | 21% | 25µM* | -1% | 40µM*
COc1ccc(/C(O)=C2\C(=O)C(=O)N(CCN3CCOCC3)C2c2ccccc2OC)cc1 (configuration not stated) | ? | 7% | 30% | -5% | -8% | -9%
OC1CCN(C(=S)NCCc2ccccc2)CC1 | -8%[59 µM] | 22% | 17% | -3% | . | 5%
O=C1/C(=C\c2ccco2)SC(=S)N1c1ccccc1 | 50µM* | ? | ? | -24% | ? | ?
CC(C(=O)O)N1C(=O)/C(=C/c2cccn2C)SC1=S (configuration not stated) | ? | 56µM* | ? | -7% | -11% | -27%
COc1ccc(N(CC(=O)NC(C)C)S(=O)(=O)c2ccc(NC(C)=O)cc2)cc1 | 1.4µM* | 7% | -4% | -29% | . | -13%
Cc1cc(N(C)C)ccc1N=Nc1ccc2ncccc2c1 | -47%[2.33 µM] | 45µM* | 8.9µM* | 6.3µM* | 8.9µM* | 3.2µM*
Cc1cc(C)n2nc(C(=O)NNC(=O)c3ccccc3)nc2n1 | 14µM* | 79µM* | 33% | ? | 23% | ?
CC(C)(C)c1ccc(NC(=O)CSc2n[nH]c(=O)n2C2CC2)cc1 | . | . | 20% | -25% | 7% | .
CCOC(=O)c1ccc(N2C(=O)CC(Sc3nnc(C)s3)C2=O)cc1 (configuration not stated) | 10µM* | 45µM* | -23% | 50µM* | -5% | -12%
Cc1cc2nn(-c3ccc(Cl)cc3)nc2cc1N | 13µM* | -19% | 24% | 20% | . | ?
Cc1noc(C)c1-c1ccc2ncnc(N(C)C)c2c1 | 7%[0.501 µM] | -1% | . | . | . | .
CN(C(=O)c1sc2nc(N3CCOCC3)c3c(c2c1N)CCCC3)c1ccccc1 | ? | ? | 40% | 4% | 24% | 3%
CS(=O)(=O)n1nc(OC(=O)c2cc(Br)ccc2Cl)cc1N | 32µM* | ? | 26% | -19% | 9% | -39%
COc1ccccc1NC(=O)C(=O)NNC(=O)c1ccco1 | 8.9µM* | -9% | 16% | ? | 4% | ?
Cc1noc(C)c1-c1csc(N2CCC(C(N)=O)CC2)n1 | 6%[12.7 µM] | . | 36% | ? | 3% | -1%
CC1=CC(c2ccc(Cl)cc2)n2nc(NC(=O)CCCC(=O)O)nc2N1 (configuration not stated) | 50µM* | -13% | -3% | 25µM* | . | ?
CC(=O)Nc1nnc(-c2c(-c3c(Cl)cccc3Cl)noc2C)o1 | -6% | 12% | 37% | ? | -11% | -29%
SMILES | G9a block | Sfp PPTase inh | HP1b chromo inh | JMJD2A Tudor inh | L3MBTL1 block | BAZ2B block
Cc1cccc(OC(=O)c2cc(-c3ccc4c(c3)OCCO4)on2)c1C | ? | . | 65% | 25% | . | -24%
COc1ccc(CC(=O)NNC(=O)c2ccccn2)cc1 | 25% | 23% | 47% | -7% | -5% | ?
Nc1ccccc1SCc1cn2ccccc2n1 | 50µM* | 18% | 17% | -23% | 9% | -9%
CCOCCCn1c(=S)[nH]c2ncccc2c1=O | 56µM* | ? | 55% | 22µM* | 0% | -13%
O=[N+]([O-])c1ccc(COc2cccc(CNc3ccc(Br)cc3)c2)cc1 | 45µM* | 22% | -1% | -29% | -12% | -37%
O=C(O)CC1=C(Nc2ccccc2)C(=O)N(c2ccccc2)C1c1ccc(F)cc1 (configuration not stated) | 32µM* | 11% | 7% | -31% | -1% | -37%
CCN(CC)CCCNC(=O)c1ccc(N2CCCCC2)c(NS(=O)(=O)c2ccc(C)cc2)c1 | 79µM* | ? | 40% | -19% | . | ?
CC1(C)CC2(CC(c3ccccc3F)c3ccc(O)c(O)c3O2)NC(=S)N1 (configuration not stated) | . | 8.9µM* | ? | 40µM* | -22% | 45µM*
CCOC(=O)c1c(/N=C/N(C)C)sc2c1CCC2 | -18%[59 µM] | -9% | -13% | -34% | -5% | ?
O=C(CSc1cccc2cccnc12)NCc1ccco1 | . | 79µM* | 27% | -19% | -6% | 4%
CCOc1cc(CNCCc2ccc(S(N)(=O)=O)cc2)ccc1OCC(=O)NC1CCCCC1 | -48%[59 µM] | 16% | 19% | -17% | . | 0%
CC1(C)Cc2c(c(-c3ccccc3)nc3sc4c(=O)[nH]c(=S)[nH]c4c23)CO1 | . | 1% | 27% | ? | . | -7%
COc1ccc2nc(N3CCC(O)CC3)c(C#N)cc2c1 | -5% | -17% | 56% | 11% | 5% | -5%
Cc1ccc(NC(=O)CS(=O)CC(=O)N(c2ccc(C)cc2)C(C)C(=O)NC2CCCCC2)cc1 (configuration not stated) | 18µM* | -2% | 41% | -3% | -3% | 16%
CC(=O)NN1C(=O)/C(=C\c2ccc(O)cc2)SC1=S | ? | 11% | -16% | -17% | -22% | -34%
Cn1nc(C(=O)N2CCN(c3ccccc3F)CC2)c2c1-c1ccccc1SC2 | 14µM* | . | -20% | 20µM* | . | 13µM*
O=C1NC(=O)C2(CCc3ccccc32)N1 (configuration not stated) | -5%[0.501 µM] | -3% | 19% | -2% | -6% | -6%
COC(=O)c1cccc(NC(=O)CN2CCN(Cc3ccccc3)CC2)c1 | ? | 17% | 55% | -22% | . | 5%
Cc1ccc(-c2n[nH]c(=S)n2/N=C/c2sccc2C)cc1 | 0.63µM* | -6% | 7% | -22% | 0% | -13%
CC(=O)Nc1ccc(NC(=O)Cc2ccc(S(=O)(=O)N3CCCCC3)s2)cc1 | ? | 2% | 8% | ? | -27% | ?
CC(=O)Nc1ccc2c(c1)C(=Nc1cccc(C)c1)c1ccccc1-2 | . | . | ? | 32µM* | . | .
O=C(O)c1ccccc1Sc1ccccc1S(=O)(=O)NC1CCCCC1 | . | 7% | 25% | 7% | 7% | -4%
CCOC(=O)C1CCN(C(=O)CSc2nnc(-c3ccco3)n2-c2ccccc2)CC1 | 45µM* | 10% | 27% | -16% | -2% | -5%
